From PubChem BioAssay AID1159580 (chemical genetic matrix, 2015)
The campaign covered roughly 5,500 compounds. About 2,000 (36%) were called active. Roughly 18% stayed inconclusive and do not appear here. Cut-off read from the data, not from the text of the source: active = normalized growth mostly below about 0.91 (no sharp cut-off); inconclusive = no clear call, values can overlap the other calls; inactive = mostly above about 0.92. The list shows a part of the results.

Assay: chemical genetic growth profiling, strain panel (AID 1159580);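 note: tested at 20 µM; growth read once vehicle control cultures reached saturation at 30 °C; 1 = growth at the plate median or of vehicle wells; lower values mean less growth of the strain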
Conditions: growth OD
[1] = S. cerevisiae deletion strains, locus YDR150W, strain NUM1, hits give low values
[2] = S. cerevisiae deletion strains, locus YGR078C, strain PAC10, hits give low values
[3] = S. cerevisiae deletion strains, locus YMR307W, strain GAS1, hits give low values
[4] = S. cerevisiae deletion strains, locus YNL153C, strain GIM3, hits give low values
[5] = S. cerevisiae deletion strains, locus YNL322C, strain KRE1, hits give low values
[6] = S. cerevisiae deletion strains, locus YPL241C, strain CIN2, hits give low values

Measured: normalized growth

CC#CCOC(=O)c1c(C)nc2sc3c(c2c1N)CCC(O)C3 (stereo not given)
inactive: S. cerevisiae deletion strains, locus YAL040C, strain CLN3, hits give low values 1.06 | S. cerevisiae deletion strains, locus YCL061C, strain MRC1 (second series), hits give low values 0.993 | [1] 0.987 | S. cerevisiae deletion strains, locus YDR363W, strain ESC2, hits give low values 1 | S. cerevisiae deletion strains, locus YER002W, strain NOP16, hits give low values 0.971 | [2] 0.982 | [3] 0.994 | [4] 1.18 | S. cerevisiae deletion strains, locus YNL175C, strain NOP13, hits give low values 0.955 | S. cerevisiae deletion strains, locus YNL197C, strain WHI3, hits give low values 0.967 | S. cerevisiae deletion strains, locus YNL224C, strain SQS1, hits give low values 0.971 | [5] 0.982 | S. cerevisiae deletion strains, locus YOR083W, strain WHI5 (second series), hits give low values 0.891 | [6] 0.99

CC1(C)CC2C1(O)CCC1(C)C=CC(O)C21CO (stereo not given)
inactive: S. cerevisiae deletion strains, locus YAL013W, strain DEP1, hits give low values 0.99 | S. cerevisiae deletion strains, locus YBR021W, strain FUR4, hits give low values 1.01 | S. cerevisiae deletion strains, locus YBR229C, strain ROT2, hits give low values 0.995 | S. cerevisiae deletion strains, locus YCL029C, strain bik1, hits give low values 0.975 | S. cerevisiae deletion strains, locus YDL035C, strain GPR1, hits give low values 0.983 | S. cerevisiae deletion strains, locus YDL074C, strain BRE1, hits give low values 1.03 | S. cerevisiae deletion strains, locus YDL101C, strain DUN1, hits give low values 0.998 | S. cerevisiae deletion strains, locus YDL134C, strain PPH21, hits give low values 0.998 | S. cerevisiae deletion strains, locus YDL185W, strain tfp1, hits give low values 0.976 | S. cerevisiae deletion strains, locus YDL192W, strain arf1, hits give low values 0.979 | S. cerevisiae deletion strains, locus YDR101C, strain arx1, hits give low values 1 | [1] 0.987 | S. cerevisiae deletion strains, locus YDR162C, strain NBP2, hits give low values 1.03 | S. cerevisiae deletion strains, locus YDR318W, strain mcm21, hits give low values 0.975 | S. cerevisiae deletion strains, locus YDR388W, hits give low values 0.993 | S. cerevisiae deletion strains, locus YDR502C, strain sam2, hits give low values 1.01 | S. cerevisiae deletion strains, locus YEL061C, strain CIN8, hits give low values 0.992 | S. cerevisiae deletion strains, locus YER110C, hits give low values 0.959 | S. cerevisiae deletion strains, locus YER155C, strain BEM2, hits give low values 0.995 | S. cerevisiae deletion strains, locus YER167W, strain BCK2, hits give low values 0.982 | S. cerevisiae deletion strains, locus YGL078C, strain dbp3, hits give low values 0.994 | S. cerevisiae deletion strains, locus YGL086W, strain mad1, hits give low values 0.969 | S. cerevisiae deletion strains, locus YGL248W, strain PDE1, hits give low values 0.993 | [2] 1.03 | S. cerevisiae deletion strains, locus YGR135W, strain pre9, hits give low values 1.02 | S. cerevisiae deletion strains, locus YGR229C, strain SMI1, hits give low values 1.03 | S. cerevisiae deletion strains, locus YGR252W, strain gcn5, hits give low values 0.995 | S. cerevisiae deletion strains, locus YHR030C, strain SLT2, hits give low values 0.982 | S. cerevisiae deletion strains, locus YHR079C, strain IRE1 (second series), hits give low values 0.988 | S. cerevisiae deletion strains, locus YHR094C, strain hxt1, hits give low values 0.98 | S. cerevisiae deletion strains, locus YHR129C, strain ARP1, hits give low values 0.997 | S. cerevisiae deletion strains, locus YHR200W, strain rpn10, hits give low values 0.984 | S. cerevisiae deletion strains, locus YIL066C, strain RNR3, hits give low values 0.992 | S. cerevisiae deletion strains, locus YIL073C, strain SPO22, hits give low values 0.873 | S. cerevisiae deletion strains, locus YIL125W, strain kgd1, hits give low values 0.976 | S. cerevisiae deletion strains, locus YIR030C, strain dcg1, hits give low values 0.99 | S. cerevisiae deletion strains, locus YJL095W, strain BCK1, hits give low values 1.04 | S. cerevisiae deletion strains, locus YJL134W, strain LCB3, hits give low values 0.992 | S. cerevisiae deletion strains, locus YJL168C, strain set2, hits give low values 0.989 | S. cerevisiae deletion strains, locus YJL187C, strain SWE1 (second series), hits give low values 1 | S. cerevisiae deletion strains, locus YJR043C, strain POL32, hits give low values 0.994 | S. cerevisiae deletion strains, locus YJR075W, strain HOC1, hits give low values 0.988 | S. cerevisiae deletion strains, locus YKL009W, strain mrt4, hits give low values 0.95 | S. cerevisiae deletion strains, locus YKL068W, hits give low values 0.98 | S. cerevisiae deletion strains, locus YKL085W, strain MDH1 (second series), hits give low values 0.976 | S. cerevisiae deletion strains, locus YKL085W, strain MDH1, hits give low values 0.976 | S. cerevisiae deletion strains, locus YKL190W, strain CNB1, hits give low values 0.999 | S. cerevisiae deletion strains, locus YKR001C, strain vps1, hits give low values 1 | S. cerevisiae deletion strains, locus YLR039C, strain RIC1, hits give low values 0.945 | S. cerevisiae deletion strains, locus YLR058C, strain SHM2, hits give low values 0.983 | S. cerevisiae deletion strains, locus YLR102C, strain apc9, hits give low values 0.987 | S. cerevisiae deletion strains, locus YLR262C, strain YPT6, hits give low values 0.936 | S. cerevisiae deletion strains, locus YLR268W, strain sec22, hits give low values 1.02 | S. cerevisiae deletion strains, locus YLR330W, strain CHS5, hits give low values 0.984 | S. cerevisiae deletion strains, locus YLR342W, strain FKS1 (second series), hits give low values 0.994 | S. cerevisiae deletion strains, locus YLR371W, strain rom2, hits give low values 0.969 | S. cerevisiae deletion strains, locus YLR418C, strain cdc73, hits give low values 1.06 | S. cerevisiae deletion strains, locus YML016C, strain PPZ1, hits give low values 0.994 | S. cerevisiae deletion strains, locus YML032C, strain rad52, hits give low values 1.09 | S. cerevisiae deletion strains, locus YML124C, strain tub3, hits give low values 0.988 | S. cerevisiae deletion strains, locus YMR078C, strain ctf18, hits give low values 0.985 | S. cerevisiae deletion strains, locus YMR223W, strain ubp8, hits give low values 0.977 | S. cerevisiae deletion strains, locus YMR263W, strain SAP30, hits give low values 1.01 | [3] 1.08 | S. cerevisiae deletion strains, locus YNL067W, strain RPL9B, hits give low values 1.03 | S. cerevisiae deletion strains, locus YNL128W, strain TEP1, hits give low values 0.996 | [4] 1.03 | S. cerevisiae deletion strains, locus YNL233W, strain BNI4, hits give low values 1.04 | S. cerevisiae deletion strains, locus YNL250W, strain rad50, hits give low values 0.973 | S. cerevisiae deletion strains, locus YNL271C, strain bni1, hits give low values 0.973 | S. cerevisiae deletion strains, locus YNL298W, strain CLA4, hits give low values 0.977 | S. cerevisiae deletion strains, locus YNL307C, strain MCK1, hits give low values 0.999 | [5] 0.981 | S. cerevisiae deletion strains, locus YNR052C, strain pop2, hits give low values 0.963 | S. cerevisiae deletion strains, locus YOL006C, strain TOP1, hits give low values 1.03 | S. cerevisiae deletion strains, locus YOL012C, strain htz1 1.26 | S. cerevisiae deletion strains, locus YOL147C, strain pex11, hits give low values 0.977 | S. cerevisiae deletion strains, locus YOR061W, strain CKA2, hits give low values 0.997 | S. cerevisiae deletion strains, locus YOR069W, strain VPS5, hits give low values 0.994 | S. cerevisiae deletion strains, locus YOR136W, strain idh2, hits give low values 0.984 | S. cerevisiae deletion strains, locus YOR144C, strain elg1, hits give low values 0.984 | S. cerevisiae deletion strains, locus YOR184W, strain ser1, hits give low values 0.965 | S. cerevisiae deletion strains, locus YOR316C, strain cot1, hits give low values 0.991 | S. cerevisiae deletion strains, locus YPL055C, strain LGE1, hits give low values 1.03 | [6] 0.991 | S. cerevisiae deletion strains, locus YPR119W, strain clb2, hits give low values 0.988 | S. cerevisiae deletion strains, locus YPR141C, strain kar3, hits give low values 0.982 | S. cerevisiae deletion strains, locus YPR163C, strain tif3, hits give low values 0.972 | S. cerevisiae deletion strains, locus YPR167C, strain met16, hits give low values 0.994 | S. cerevisiae deletion strains, strain wtn01, hits give low values 1.02 | S. cerevisiae strains, strain wild type, hits give low values 0.993
